Assay outcomes from PubChem BioAssay.
Luciferase inh – inhibitors of firefly luciferase. P08659. purified firefly luciferase, luminescence, 8 min. Potency, µM (highest dose often 57.1 µM), inactives show at the highest dose activity change, negative = inhibition, usual class: inhibitors. actives 2.2% (n = 72,000). AID 411; active = well fitted inhibition curve with a large enough effect; inconclusive = small, poorly fitted or top-dose-only effect; note: nearly all actives have a fitted effect of over 40% in size
Target sequence (P08659 whole entry, looked up): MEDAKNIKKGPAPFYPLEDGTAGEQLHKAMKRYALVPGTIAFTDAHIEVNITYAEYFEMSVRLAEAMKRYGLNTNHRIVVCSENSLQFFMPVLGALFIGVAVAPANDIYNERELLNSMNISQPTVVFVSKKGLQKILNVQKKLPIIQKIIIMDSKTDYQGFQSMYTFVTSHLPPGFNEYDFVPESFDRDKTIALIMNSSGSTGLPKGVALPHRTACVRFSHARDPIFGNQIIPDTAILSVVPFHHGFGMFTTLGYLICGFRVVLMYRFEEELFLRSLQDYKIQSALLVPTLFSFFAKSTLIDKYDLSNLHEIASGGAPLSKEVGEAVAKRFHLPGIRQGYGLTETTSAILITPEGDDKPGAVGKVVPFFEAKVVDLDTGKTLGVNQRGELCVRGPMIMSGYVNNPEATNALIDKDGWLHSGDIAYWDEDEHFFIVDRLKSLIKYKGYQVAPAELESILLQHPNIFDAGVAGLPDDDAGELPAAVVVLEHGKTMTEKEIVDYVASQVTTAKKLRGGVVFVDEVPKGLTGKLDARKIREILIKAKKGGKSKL
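Here, luciferase activity is measured as luminescence following an 8 min room-temperature reaction at 10 uM ATP, pH 7.2. Every library sample is titrated.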
Bst PK mod – pyruvate kinase (B. stearothermophilus) modulation; purified pyruvate kinase, luminescence ATP production; ribose 5-phosphate activator present at AC10; Potency, µM; actives 1.2% (n = 51,000); AID 361; in the data active = potency below about 11 µM; inconclusive = mostly about 12 µM to 25 µM;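 the screen sought inhibitors and activators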;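 note: scaled between full activation by ribose 5 phosphate and full inhibition by luteolin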
Numbers without * were called inactive; i = inactive; u = inconclusive; x = no result shown; [ ] = another dose, or the depositor's remark. The list is not random: actives were taken first. Their share in the collection is about 2.5%. Unless noted, % is set by controls: 0 for no effect and ±100 for the full control effect; potency is the fitted concentration of half-maximal effect.

SMILES	Luciferase inh	Bst PK mod
COc1cc2c(cc1OC)C(C(=O)N1CCCC1)C(c1ccccc1F)N(C)C2=O (centres undefined)	0.6%	>57
COCCn1nnnc1SCC(=O)c1ccccc1	-1.5%	>57
Cc1ncsc1C(=O)Nc1nc2c(s1)CC(C)CC2 (centres undefined)	10µM*	10.3*
Cc1ccc(-c2nc3ccccc3[nH]2)cc1NC(=O)c1ccco1	20µM*	i
CC(C)(C)N1C(=O)[C@H]2[C@@H]3[C@H](O)[C@H](O)CC(=O)[C@H]3CC[C@H]2C1=O	-0.5%[11.4 µM]	x
O=C(Nc1cccc(-c2cn3cccnc3n2)c1)c1ccc2c(c1)OCO2	15.8µM*	x
COc1ccc(-c2cc(=O)c3ccccc3s2)cc1	15.8µM*	0.875*
O=C(/C=C\c1ccccc1)c1ccccc1O	-6.5%[11.4 µM]	x
Cc1nn(-c2ccccc2)c(C)c1P(=O)(c1ccccc1)N(C)C (centres undefined)	1.1%	>57
C=CCNc1ncnc2c1cnn2-c1ccc(Cl)cc1	2.51µM*	x
O=c1[nH]c2ccccc2c2ccccc12	0.0%	x
CC(C)COc1ccc(-c2nnc(-c3ccncc3)o2)cc1	2.7%	2.32*
CCOc1ccc(C(=O)Nc2cccc(-c3nc4cccnc4o3)c2)cc1Cl	-14.1%	>57
c1ccc(COc2ccc(OCCCn3cncn3)cc2)cc1	20µM*	x
Brc1ccccc1-c1nc(-c2ccccc2)no1	3.16µM*	x
Cc1onc(-c2c(F)cccc2Cl)c1C(=O)Nc1nc2c(s1)CCCC2	0.2%	>57
CC1Cc2ccccc2N1C(=O)c1ccc2c(c1)nnn2C (centres undefined)	2.6%	>57
COc1ccc(OC)c(NC(=O)c2cc3ccccc3o2)c1	-20.3%	x
O=C(COC(=O)C1CCCN1S(=O)(=O)c1ccc(Cl)cc1)Nc1ccc2c(c1)OCO2 (centres undefined)	-2.4%	i
c1ccc2c(Oc3ccc4c(c3)OCO4)nncc2c1	15.8µM*	i
CC(C)=CC(=O)Nc1ccccc1C(N)=O	0.9%	>57
Cc1ccsc1C(=O)OCc1csc(-c2ccccc2)n1	7.94µM*	7.12*
CN(C)S(=O)(=O)c1ccc(C(=O)Nc2ccc(OCC(=O)N3CCOCC3)cc2)cc1	15.8µM*	x
CCN1CCN(Cc2ccc3c(c2)Cc2ccccc2-3)CC1	-4.0%	x
CCC(C)c1ccc(O)c(NC(=O)c2cccnc2)c1 (centres undefined)	5.7%	>57
SMILES	Luciferase inh	Bst PK mod
CCOC(=O)c1c(C)c(C(=O)NCCCOC(C)C)c(C)n1C	0.7%	>57
CCCC(=O)Nc1sc2c(c1C#N)CCCC2	-2.6%[25.5 µM]	>25.6
CCCC(=O)Nc1cccc(NC(=O)c2ccc3c(c2)OCO3)c1	-28.2%	>57
COc1ccccc1-c1ccc(Nc2cccc(C(C)=O)c2)nn1	20µM*	>57
O=C(O)CNC(=O)c1ccc2c(c1)OCCO2	1.8%	>57
COC(=O)c1ccc(CN(c2ccc(C)cc2)S(=O)(=O)c2ccc3c(c2)OCCO3)o1	2.6%	>57
Cc1cccc(Nc2nc3c(c(=O)n(C)c(=O)n3C)n2Cc2ccccc2)c1	1.0%	>57
CC(C)Cn1nc(NS(=O)(=O)c2ccccc2)c2cc3ccccc3nc21	6.31µM*	4.25*
O=C(NCCN1CCOCC1)c1ccc(Cl)c(S(=O)(=O)N2CCCCCC2)c1	3.3%	>57
CN(C)c1ccccc1C(=O)c1ccccc1N(C)C	25.1µM*	x
CCOC(=O)NC(Nc1nc2ccccc2s1)(C(=O)OCC)C(F)(F)F (centres undefined)	-0.1%	>57
COC(=O)c1ccc2nc(NC(=O)CN3C(=O)CCC3=O)sc2c1	-9.8%	>57
Cc1nc2cc(-c3ccccc3)ccc2o1	15.8µM*	x
COc1ccccc1Nc1ncnc2c1cnn2-c1cccc(C)c1	-10.3%[25.5 µM]	x
Cc1ccc(-c2nc(-c3ccccc3)no2)c(Cl)c1	0.251µM*	x
C=CCNC(=O)CCCc1ccccc1	-0.2%	x
Cn1c(C(=O)Nc2ccc3c(c2)OCO3)cc2sccc21	7.94µM*	6.37*
COc1ccc(-c2nnc(SCC(=O)c3ccc(C)o3)o2)cc1	-0.5%	>57
O=C(Nc1cccc(Cl)c1)Nc1ccc2c(c1)OCO2	15.8µM*	x
O=C(Nc1ccc2c(c1)OCO2)C1CCN(S(=O)(=O)c2cccc3cccnc23)CC1	0.2%	6.67*
CCN1C(=C2C(=O)c3ccccc3C2=O)C=Cc2ccccc21	-11.0%	x
CN(C)c1ccc(/C=N/n2ncc3ccccc32)cc1	3.98µM*	1.88*
COc1ccccc1NC(=O)c1oc2ccc(C)cc2c1C	15.8µM*	x
Cc1noc(C)c1COC(=O)c1cc(=O)[nH]c2ccccc12	6.9%	>57
COc1ccc(-c2nnc(-c3cccs3)o2)cc1OC	12.6µM*	x
SMILES	Luciferase inh	Bst PK mod
Cn1c2ccccc2c2ncn(CCCN3CCOCC3)c(=O)c21	-0.8%	9.71*
O=C(Nc1c(F)cc(F)cc1Br)C1CCCO1 (centres undefined)	0.1%	>57
COC(=O)c1sc2ccccc2c1C(=O)OC	1.9%	>57
CC(=Nc1ccc(C)c(C)c1)C1=C(O)CCC1=O	-5.2%[25.5 µM]	>25.6
CO[C@H]1COC(=O)[C@@H](C)COC(=O)[C@@H](Cc2ccccc2)NC(=O)C/C=C\[C@H]1C	-1.2%[11.4 µM]	x
C#CCCCO/N=C1/C[C@@H](O)[C@@H](O)[C@@H]2[C@H]3C(=O)N(c4ccc(F)cc4F)C(=O)[C@@H]3CC[C@H]12	-0.2%[11.4 µM]	x
COc1cccc(OC)c1-c1nn2c(-c3ccccc3Cl)nnc2s1	-1.0%[25.5 µM]	7.26*
O=C(Nc1cccc(-c2nc3ccccc3[nH]2)c1)c1cccc(NC(=O)c2ccco2)c1	-21.7%	>57
Cc1cc2nc(-c3ccc(NC(=O)C(C)C)cc3)oc2cc1C	-1.3%	x
c1ccc(Cc2ccc(OCCn3cncn3)cc2)cc1	-1.0%	>57
COc1ccc(NC(=O)Cc2nnc(SCC(=O)Nc3cc(C)ccc3OC)n2C)cc1	-2.1%	>57
CCOc1ccccc1C(=O)NCCCN1CCN(CCCNC(=O)c2ccccc2OCC)CC1	1.6%	>57
CC(C)n1c(-c2cccnc2)nc2cnccc21	4.1%	>57
Cc1cc(C(=O)Cn2nnc(-c3ccc(Cl)cc3)n2)c(C)n1CC1CCCO1 (centres undefined)	-1.8%	>57
O=C(c1noc2c1CCCC2)N1CCCCC1	-1.7%	>57
C=CCn1c(/N=C/c2ccc(N(C)C)cc2)nc2ccccc21	3.98µM*	1.41*
Cc1cccc2cc3c(N)c(C(=O)N4CCOCC4)sc3nc12	15.8µM*	u
CCn1c(Cc2ccccc2)nnc1SCC(=O)NC(C)(C)C	1.5%	>57
O=C(Nc1nc2c(s1)C(=O)CCC2)c1ccccc1	12.6µM*	x
CN(C)c1ccc(C=Nc2cnn(C)c2C(N)=O)cc1	-18.0%[25.5 µM]	i
Cc1ccccc1Nc1nc(N)nc(COC(=O)c2cccn2C)n1	-11.8%	>57
COCCOC(=O)c1[nH]c2c(c1C)C(=O)C(C(=O)OC)C(C)C2 (centres undefined)	10µM*	x
CC1CCCCC1NC(=O)c1ccc2c(c1)[nH]c(=O)n2C1CCCC1 (centres undefined)	-1.6%	>57
COc1cccc(C2CC(=O)N3CN(c4cccc(Cl)c4C)CSC3=C2C#N)c1OC (centres undefined)	-20.7%	x
Cc1onc(-c2ccccc2)c1C(=O)Nc1nc2c(s1)CCCC2	0.3%	>57
Cc1ccc2c(Cl)cc(Cl)c(OCC(=O)NC(=O)NCc3ccco3)c2n1	-32.2%	3.05*
Cc1cc(C(=O)Cn2nnc3ccccc3c2=O)c(C)n1Cc1cccs1	6.31µM*	5.69*
O=c1c(-c2ccc3c(c2)OCCO3)coc2cc(O)cc(O)c12	u	5.96*
